30 sequences from publication PMC10812921, “Transcriptional Coactivator BOB1 (OBF1, OCA-B) Modulates the Specificity of DNA Recognition by the POU-Domain Factors OCT1 and OCT2 in a Monomeric Configuration” can be followed below.

The target in one experiment is POU1 (OCT1 POU domain) (human, UniProt P14859 260-458). Kind of experiment: EMSA-SELEX-seq; no BOB1; 20 mM Tris-HCl pH 7.6, 140 mM NaCl, 10% glycerol, 0.5 mM EDTA, 0.05% Triton X-100, 0.1 mg/mL BSA, 0.1 mg/mL poly(dI-dC), 5 mM DTT, room temperature, 20 min; high values mean tight binding. As to conditions: protein: recombinant; dsDNA, one strand shown. A digest of the protocol: (§1)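 Binding preference is the percentage of sequenced 8-mers matching a motif pattern. Tagged POU-domain proteins expressed in E. coli BL21 were purified under denaturing conditions and renatured. For binding, 30 ng protein met 300 ng of a PCR-amplified double-stranded random 35-nt library, with or without 28 ng coactivator protein, in 20 μL Tris–HCl pH 7.6 binding buffer for 20 min at RT. Complex bands were cut from native 6% PAGE, eluted and PCR-amplified over four rounds, then Illumina-sequenced.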
(In general: A gel shift assay detects complexes by their altered migration in electrophoresis.)

The target in a further experiment is T1, POU2 (OCT2 POU domain) (human, UniProt P09086 175-386).
T1 sequence: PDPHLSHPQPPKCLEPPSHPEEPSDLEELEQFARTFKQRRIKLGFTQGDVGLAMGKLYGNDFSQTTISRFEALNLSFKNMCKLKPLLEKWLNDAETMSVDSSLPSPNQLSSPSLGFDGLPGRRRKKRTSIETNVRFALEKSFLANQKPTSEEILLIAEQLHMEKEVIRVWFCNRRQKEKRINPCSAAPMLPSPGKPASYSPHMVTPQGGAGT
The experiment is described as above. To be noted: protein: recombinant; dsDNA, one strand shown. A digest of the protocol: as §1

Experiment [1] addresses POU1 (OCT1 POU domain);BOB1 (OBF1, OCA-B) (human;human, UniProt P14859;Q16633 260-458;1-256, |). Kind of experiment: EMSA-SELEX-seq; with BOB1 (ternary complex band); 20 mM Tris-HCl pH 7.6, 140 mM NaCl, 10% glycerol, 0.5 mM EDTA, 0.05% Triton X-100, 0.1 mg/mL BSA, 0.1 mg/mL poly(dI-dC), 5 mM DTT, room temperature, 20 min; high values mean tight binding. As to conditions: protein: recombinant;recombinant; copies: 1;1; dsDNA, one strand shown. A digest of the protocol: as §1

Experiment [2] addresses T2, POU2 (OCT2 POU domain);BOB1 (OBF1, OCA-B) (human;human, UniProt P09086;Q16633 175-386;1-256, |).
T2 sequence 1: T1 sequence
T2 sequence 2: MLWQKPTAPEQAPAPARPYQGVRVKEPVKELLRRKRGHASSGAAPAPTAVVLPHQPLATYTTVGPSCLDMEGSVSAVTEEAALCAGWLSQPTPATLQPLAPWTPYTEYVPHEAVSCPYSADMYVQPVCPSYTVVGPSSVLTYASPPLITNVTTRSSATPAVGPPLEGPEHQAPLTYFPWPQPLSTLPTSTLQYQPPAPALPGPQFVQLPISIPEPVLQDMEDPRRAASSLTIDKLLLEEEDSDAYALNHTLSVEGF
Described as above. As to conditions: protein: recombinant;recombinant; copies: 1;1; dsDNA, one strand shown. The procedure, abridged:
as §1

Sequence of POU1 (OCT1 POU domain) (P14859 260-458): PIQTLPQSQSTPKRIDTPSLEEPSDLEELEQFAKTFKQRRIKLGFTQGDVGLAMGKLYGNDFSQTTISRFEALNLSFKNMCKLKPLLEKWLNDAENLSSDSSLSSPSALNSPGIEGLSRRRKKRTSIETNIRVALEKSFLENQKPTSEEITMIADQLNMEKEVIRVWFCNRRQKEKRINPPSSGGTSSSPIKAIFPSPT

Take ATGTCAAA: the binding signal was 0.0744 % of ANNNNAAN 8-mers in the experiment with POU1 (OCT1 POU domain), 0.0673 % of ANNNNAAN 8-mers in the experiment with POU2 (OCT2 POU domain), 0.0745 % of ANNNNAAN 8-mers in experiment [1] and 0.0652 % of ANNNNAAN 8-mers in experiment [2].
Take AGCCCAAG: the binding signal in the experiment with POU1 (OCT1 POU domain) is 0.0111 % of ANNNNAAN 8-mers; in experiment [1], 0.0129 % of ANNNNAAN 8-mers; in experiment [2], 0.0124 % of ANNNNAAN 8-mers.
ATAGCAAA: the binding signal with POU1 (OCT1 POU domain) was 0.0744 % of ANNNNAAN 8-mers; with POU2 (OCT2 POU domain), 0.0552 % of ANNNNAAN 8-mers; in experiment [1], 0.078 % of ANNNNAAN 8-mers; in experiment [2] it was 0.0454 % of ANNNNAAN 8-mers.
Take AGGCGAAC: the binding signal with POU1 (OCT1 POU domain) was 0.0183 % of ANNNNAAN 8-mers; in the experiment with POU2 (OCT2 POU domain) it was 0.0247 % of ANNNNAAN 8-mers; in experiment [1] it was 0.0207 % of ANNNNAAN 8-mers; in experiment [2], 0.0305 % of ANNNNAAN 8-mers.
ATCCTAAA: the binding signal with POU1 (OCT1 POU domain) was 0.0267 % of ANNNNAAN 8-mers; with POU2 (OCT2 POU domain) it was 0.0328 % of ANNNNAAN 8-mers; in experiment [1], 0.0285 % of ANNNNAAN 8-mers; in experiment [2], 0.0421 % of ANNNNAAN 8-mers.
In the case of ATGCAAAT, the binding signal was 5.32 % of ANNNNAAN 8-mers in the experiment with POU1 (OCT1 POU domain), 5.41 % of ANNNNAAN 8-mers with POU2 (OCT2 POU domain), 8.18 % of ANNNNAAN 8-mers in experiment [1] and 12.6 % of ANNNNAAN 8-mers in experiment [2].
In the case of ATAGAAAG, the binding signal was 0.0461 % of ANNNNAAN 8-mers with POU1 (OCT1 POU domain), 0.0598 % of ANNNNAAN 8-mers with POU2 (OCT2 POU domain), 0.0546 % of ANNNNAAN 8-mers in experiment [1] and 0.0487 % of ANNNNAAN 8-mers in experiment [2].
With AGACCAAG, the binding signal was 0.0137 % of ANNNNAAN 8-mers in the experiment with POU1 (OCT1 POU domain), 0.0121 % of ANNNNAAN 8-mers with POU2 (OCT2 POU domain), 0.0164 % of ANNNNAAN 8-mers in experiment [1] and 0.014 % of ANNNNAAN 8-mers in experiment [2].
With ACTGAAAA, the binding signal with POU1 (OCT1 POU domain) is 0.0313 % of ANNNNAAN 8-mers; with POU2 (OCT2 POU domain), 0.0363 % of ANNNNAAN 8-mers; in experiment [1], 0.0328 % of ANNNNAAN 8-mers; in experiment [2], 0.0363 % of ANNNNAAN 8-mers.
Turning to AGGGGAAG, the binding signal in the experiment with POU1 (OCT1 POU domain) is 0.0557 % of ANNNNAAN 8-mers; with POU2 (OCT2 POU domain), 0.0673 % of ANNNNAAN 8-mers; in experiment [1], 0.0507 % of ANNNNAAN 8-mers; in experiment [2], 0.057 % of ANNNNAAN 8-mers.
Regarding ATGATAAG, the binding signal is 0.0843 % of ANNNNAAN 8-mers in the experiment with POU1 (OCT1 POU domain), 0.0984 % of ANNNNAAN 8-mers with POU2 (OCT2 POU domain), 0.0714 % of ANNNNAAN 8-mers in experiment [1] and 0.0768 % of ANNNNAAN 8-mers in experiment [2].
On to AAACTAAC, for which the binding signal in the experiment with POU1 (OCT1 POU domain) is 0.0256 % of ANNNNAAN 8-mers; in the experiment with POU2 (OCT2 POU domain) it was 0.0316 % of ANNNNAAN 8-mers; in experiment [1] it was 0.03 % of ANNNNAAN 8-mers; in experiment [2], 0.0289 % of ANNNNAAN 8-mers.
The matching figures for AATCCAAG: 0.0324 % of ANNNNAAN 8-mers, 0.0339 % of ANNNNAAN 8-mers, 0.0425 % of ANNNNAAN 8-mers and 0.0371 % of ANNNNAAN 8-mers.
The matching figures for AGGTAAAA: 0.129 % of ANNNNAAN 8-mers, 0.1 % of ANNNNAAN 8-mers, 0.146 % of ANNNNAAN 8-mers and 0.085 % of ANNNNAAN 8-mers.
As to AACTAAAG, the binding signal with POU1 (OCT1 POU domain) is 0.024 % of ANNNNAAN 8-mers; with POU2 (OCT2 POU domain), 0.0311 % of ANNNNAAN 8-mers; in experiment [1], 0.0293 % of ANNNNAAN 8-mers; in experiment [2], 0.0355 % of ANNNNAAN 8-mers.
With AATGGAAG, the binding signal was 0.101 % of ANNNNAAN 8-mers with POU1 (OCT1 POU domain), 0.076 % of ANNNNAAN 8-mers with POU2 (OCT2 POU domain), 0.0644 % of ANNNNAAN 8-mers in experiment [1] and 0.0792 % of ANNNNAAN 8-mers in experiment [2].
On to AAGAGAAT, for which the binding signal was 0.0728 % of ANNNNAAN 8-mers with POU1 (OCT1 POU domain), 0.0806 % of ANNNNAAN 8-mers in the experiment with POU2 (OCT2 POU domain), 0.0738 % of ANNNNAAN 8-mers in experiment [1] and 0.0553 % of ANNNNAAN 8-mers in experiment [2].
For AACACAAC, the binding signal was 0.016 % of ANNNNAAN 8-mers with POU1 (OCT1 POU domain), 0.019 % of ANNNNAAN 8-mers with POU2 (OCT2 POU domain), 0.014 % of ANNNNAAN 8-mers in experiment [1] and 0.0272 % of ANNNNAAN 8-mers in experiment [2].
The matching figures for AAACTAAG: 0.0484 % of ANNNNAAN 8-mers, 0.0478 % of ANNNNAAN 8-mers, 0.0636 % of ANNNNAAN 8-mers and 0.052 % of ANNNNAAN 8-mers.
Regarding ATGGTAAC, the binding signal with POU1 (OCT1 POU domain) is 0.0454 % of ANNNNAAN 8-mers; with POU2 (OCT2 POU domain) it was 0.0621 % of ANNNNAAN 8-mers; in experiment [1], 0.0316 % of ANNNNAAN 8-mers; in experiment [2], 0.0429 % of ANNNNAAN 8-mers.
The matching figures for AGCGTAAC: 0.0168 % of ANNNNAAN 8-mers, 0.0207 % of ANNNNAAN 8-mers, 0.0144 % of ANNNNAAN 8-mers and 0.0149 % of ANNNNAAN 8-mers.
Consider AATAAAAG, for which the binding signal in the experiment with POU1 (OCT1 POU domain) was 0.106 % of ANNNNAAN 8-mers; with POU2 (OCT2 POU domain) it was 0.121 % of ANNNNAAN 8-mers; in experiment [1], 0.118 % of ANNNNAAN 8-mers; in experiment [2] it was 0.101 % of ANNNNAAN 8-mers.
AATCAAAA: the binding signal is 0.122 % of ANNNNAAN 8-mers with POU1 (OCT1 POU domain), 0.099 % of ANNNNAAN 8-mers with POU2 (OCT2 POU domain), 0.142 % of ANNNNAAN 8-mers in experiment [1] and 0.0792 % of ANNNNAAN 8-mers in experiment [2].
As to ATCCCAAA, the binding signal in the experiment with POU1 (OCT1 POU domain) was 0.0263 % of ANNNNAAN 8-mers; in the experiment with POU2 (OCT2 POU domain) it was 0.0253 % of ANNNNAAN 8-mers; in experiment [1] it was 0.0343 % of ANNNNAAN 8-mers; in experiment [2] it was 0.0297 % of ANNNNAAN 8-mers.
Turning to ACATTAAG, the binding signal in the experiment with POU1 (OCT1 POU domain) is 0.095 % of ANNNNAAN 8-mers; with POU2 (OCT2 POU domain), 0.0875 % of ANNNNAAN 8-mers; in experiment [1] it was 0.0539 % of ANNNNAAN 8-mers; in experiment [2] it was 0.0487 % of ANNNNAAN 8-mers.
The matching figures for ACTTGAAT: 0.0828 % of ANNNNAAN 8-mers, 0.0961 % of ANNNNAAN 8-mers, 0.0613 % of ANNNNAAN 8-mers and 0.071 % of ANNNNAAN 8-mers.
For the sequence ATCATAAC, the binding signal with POU1 (OCT1 POU domain) was 0.0324 % of ANNNNAAN 8-mers; with POU2 (OCT2 POU domain), 0.0374 % of ANNNNAAN 8-mers; in experiment [1], 0.023 % of ANNNNAAN 8-mers; in experiment [2], 0.0322 % of ANNNNAAN 8-mers.
As for AGATCAAT, the binding signal in the experiment with POU1 (OCT1 POU domain) was 0.0465 % of ANNNNAAN 8-mers; with POU2 (OCT2 POU domain), 0.0432 % of ANNNNAAN 8-mers; in experiment [1], 0.0355 % of ANNNNAAN 8-mers; in experiment [2], 0.0578 % of ANNNNAAN 8-mers.
Take AAGGAAAA: the binding signal with POU1 (OCT1 POU domain) is 0.113 % of ANNNNAAN 8-mers; with POU2 (OCT2 POU domain), 0.0955 % of ANNNNAAN 8-mers; in experiment [1] it was 0.17 % of ANNNNAAN 8-mers; in experiment [2], 0.0999 % of ANNNNAAN 8-mers.
In the case of AAAAAAAT, the binding signal with POU1 (OCT1 POU domain) is 0.13 % of ANNNNAAN 8-mers; with POU2 (OCT2 POU domain), 0.12 % of ANNNNAAN 8-mers; in experiment [1] it was 0.152 % of ANNNNAAN 8-mers; in experiment [2], 0.12 % of ANNNNAAN 8-mers.
